Compounds without any hit were thinned out: in the full panel of roughly 79,000, 15% have a hit. A number with no mark means an inactive call. Cut-off read from the data, not from the text of the source: active = growth inhibition above about 70%; inactive = the rest.
Experiment: NCI Yeast Anticancer Drug Screen. Data for the rad50 strain (AID 155);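 note: 0% = growth of vehicle-only cultures of the same strain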
Conditions: S. cerevisiae rad50 strain growth inhibition; at 50.0 µM; active compounds read high
How it was run: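 DNA repair mutant yeast, compound exposure, growth read-out; inhibition is taken relative to vehicle.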
In the case of `O=C(C[n+]1ccccc1)NNC(=O)/C(=C/c1ccc2c(c1)OCO2)NC(=O)c1ccccc1`, the growth inhibition is reported as -5.95%. `CC(=O)C1=C(C)N2C(=NC3=C(CCc4ccccc43)C2c2ccc(F)cc2)S1` (configuration not stated) showed a growth inhibition of -5.6%. For `Cn1c(=O)c2c(nc(Cl)n2Cc2ccccc2)n(C)c1=O`, the growth inhibition was -39.8%. With `Cc1ccc(S(=O)OCC23CC4CC(CC(C4)C2)C3)cc1` (configuration not stated) the growth inhibition was 17.5%. For `CCCNC(=O)/C=C/C(=O)NCCC`, the growth inhibition was 8.55%.

Experiment: NCI Yeast Anticancer Drug Screen. Data for the mec2-1 strain (AID 157)
Conditions: S. cerevisiae mec2-1 strain, at 50.0 µM, active compounds read high
How it was run: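 Cells of the genetically defined mec2-1 yeast strain are incubated with test compound. Inhibition of growth is calculated against vehicle-treated controls.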
`CN1CCCNCCN(CCc2ccccn2)CCCN(C)CC1` gave a growth inhibition of -1.5%. Work on `CC(C)(c1ccc(O)c([N+](=O)[O-])c1)c1ccc(O)c([N+](=O)[O-])c1` yielded a growth inhibition of -2.75%. For `CCOC(=O)C(NC(=O)C(CCCCNP(=O)(OCC)OCC)NC(=O)C(C)NC(C)=O)C(C)C` (configuration not stated), the growth inhibition was -10.4%. `CC(=O)Nc1cc(C)cc(Br)c1` showed a growth inhibition of -4.1%. Compound `O=C(O)COc1ccccc1OCC(=O)O` has a growth inhibition of 7.3%. `CC(=O)CC(C)(C)c1cc(CC(C)(C)C(N)=O)on1` gave a growth inhibition of 0.25%. In the case of `CCOC(=O)C(C#N)=C1c2ccccc2Oc2ccccc21`, the growth inhibition is reported as 0.9%. For `CN1NC(c2ccc(Cl)cc2)=C(C#N)C(=O)CC1c1ccccc1` (configuration not stated), the growth inhibition was -7.95%. With `CN(C)c1nc(N(C)C)c2cnn(C)c2n1` the growth inhibition was 3.7%. With `Cc1ccc(Nc2nc(C)c(C(=O)C/C(=N/NC(N)=S)C(=O)Nc3cc(Cl)cc(Cl)c3)s2)cc1` the growth inhibition was -13.1%. Work on `OCn1c2ccccc2c2ccccc21` yielded a growth inhibition of 0.55%. `CCCCn1cc(C(=O)O)c(=O)c2c3sccc3ccc21` showed a growth inhibition of -35.8%.

— PubChem BioAssay (NCI)
